In PubChem BioAssay (NCATS):
Inconclusive results are not listed. The source made the active and inactive calls. Calls come from the whole dose curve; as a rule, active = well fitted cell-killing curve with a large enough effect; inconclusive = small, poorly fitted or top-dose-only effect, or effect the other way; inactive = no such curve, though single readings can be large or run the other way.

Columns and labels:
[1] = Quantitative High-Throughput drug screen in 47 multiple myeloma cell lines against the NCATS MIPE library collection: H1112_PLB cell viability assay (AID 1918967; note: nearly all actives have a fitted effect of over 30% in size; note: potency is the fitted concentration of half-maximal effect)
Summary of the method: (§1)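 Steps: seed 500 cells per well; pin-transfer MIPE 4.0 library; incubate 48 h at 37C, 5% CO2, humidified; add CellTiter-Glo, 5 min room temperature; read luminescence.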

[2] = Quantitative High-Throughput drug screen in 47 multiple myeloma cell lines against the NCATS MIPE library collection: Karpas25_ECACC cell viability assay (AID 1918968; note: nearly all actives have a fitted effect of over 35% in size; note: potency is the fitted concentration of half-maximal effect)
Summary of the method: as §1

[3] = Quantitative High-Throughput drug screen in 47 multiple myeloma cell lines against the NCATS MIPE library collection: KMS12PE_JCRB cell viability assay (AID 1918972); note: nearly all actives have a fitted effect of over 30% in size; note: potency is the fitted concentration of half-maximal effect
Summary of the method: as §1

[4] = Quantitative High-Throughput drug screen in 47 multiple myeloma cell lines against the NCATS MIPE library collection: KMS20_JCRB cell viability assay (AID 1918973); note: nearly all actives have a fitted effect of over 45% in size; note: potency is the fitted concentration of half-maximal effect
Summary of the method: as §1

[5] = Quantitative High-Throughput drug screen in 47 multiple myeloma cell lines against the NCATS MIPE library collection: KMS26_JCRB cell viability assay (AID 1918975); note: nearly all actives have a fitted effect of over 45% in size
Summary of the method: (§2)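 qHTS of the MIPE 4.0 collection: 500 myeloma cells/well, 48 h drug exposure at 37C in 5% CO2, then CellTiter-Glo for 5 min at room temperature before luminescence reading.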

[6] = Quantitative High-Throughput drug screen in 47 multiple myeloma cell lines against the NCATS MIPE library collection: KMS12BM_JCRB cell viability assay (AID 1918971); note: nearly all actives have a fitted effect of over 35% in size; note: potency is the fitted concentration of half-maximal effect
Summary of the method: as §2

[7] = Quantitative High-Throughput drug screen in 47 multiple myeloma cell lines against the NCATS MIPE library collection: MMM1_PLB cell viability assay (AID 1918976); note: nearly all actives have a fitted effect of over 35% in size; note: potency is the fitted concentration of half-maximal effect
Summary of the method: (§3)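 Inhibition of viability over 48 h was scored by ATP content (CellTiter-Glo) in 500-cell wells. Zero and full viability were defined by media-only and DMSO-only wells.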

[8] = Quantitative High-Throughput drug screen in 47 multiple myeloma cell lines against the NCATS MIPE library collection: MOLP8_DSMZ cell viability assay (AID 1918977); note: nearly all actives have a fitted effect of over 45% in size; note: potency is the fitted concentration of half-maximal effect
Summary of the method: as §3

[9] = Quantitative High-Throughput drug screen in 47 multiple myeloma cell lines against the NCATS MIPE library collection: KMS21BM_JCRB cell viability assay (AID 1918974); settings: ATP luminescence, 48 h; viability: at 45.8 µM (top of the series) unless noted; note: potency is the fitted concentration of half-maximal effect
Summary of the method: as §1

Row | SMILES | Potency [1] | Potency [2] | Potency [3] | Potency [4] | Potency [5] | Potency [6] | Potency [7] | Potency [8] | Potency [9]
1 | Cc1ccc(C(C)(O)c2nc3ccccc3s2)c(C)c1 (configuration not stated) | inactive | inactive | inactive | inactive | inactive |  |  |  | 
2 | O=C(O)[C@H]1O[C@H](Oc2cc3oc(-c4ccccc4)cc(=O)c3c(O)c2O)[C@H](O)[C@@H](O)[C@H]1O | inactive | inactive | inactive |  |  | 16.6 µM (active) | 20.9 µM (active) |  | 
3 | O=c1cc(-c2ccccc2)oc2cc(O)c(O)c(O)c12 | 20.9 µM (active) | 20.9 µM (active) | inactive |  |  |  | 23.5 µM (active) |  | 
4 | Cn1c(N2CCCCS2(=O)=O)nc(C(=O)NCc2ccc(F)cc2)c(O)c1=O | inactive | 20.9 µM (active) | 20.9 µM (active) | inactive |  |  |  | inactive | 
5 | Clc1ccc(-c2nc3sccn3c2C=NOCc2ccc(Cl)c(Cl)c2)cc1 | inactive | inactive | inactive |  |  |  | 0.372 µM (active) | inactive | 
6 | O=C(O)c1c(Cl)c(Cl)c(Cl)c(Cl)c1-c1c2cc(I)c(=O)c(I)c-2oc2c(I)c(O)c(I)cc12 | 3.32 µM (active) | 7.43 µM (active) | 10.5 µM (active) |  |  |  |  |  | 
7 | NC(=O)c1ccc2nc(-c3ccc(Oc4ccc(Cl)cc4)cc3)[nH]c2c1 | inactive | 4.69 µM (active) | 9.35 µM (active) | 5.26 µM (active) |  |  |  |  | 18.7 µM (active)
8 | CC(=O)Nc1ccc([C@H](C)C(=O)Nc2ncc(C(C)C)s2)cc1 | 4.18 µM (active) | 1.05 µM (active) |  | 3.32 µM (active) |  | 2.35 µM (active) | 6.62 µM (active) | 3.32 µM (active) | 
9 | CC(C)C[C@H](CC(=O)O)C(=O)N[C@@H](Cc1c[nH]c2ccccc12)C(=O)N[C@@H](C)c1ccccc1 | inactive | inactive | inactive | inactive |  |  |  |  | 
10 | CCS(=O)(=O)N1CC(CC#N)(n2cc(-c3ncnc4[nH]ccc34)cn2)C1 | inactive | inactive |  | inactive |  | 18.7 µM (active) |  |  | 
11 | CC[C@H]1OC(=O)[C@H](C)[C@@H](O[C@H]2C[C@@](C)(OC)[C@@H](O)[C@H](C)O2)[C@H](C)[C@@H](O[C@@H]2O[C@H](C)C[C@H](N(C)C)[C@@H]2O)[C@](C)(O)C[C@@H](C)CN(C)[C@H](C)[C@@H](O)[C@]1(C)O | inactive | inactive | inactive |  | inactive | inactive |  |  | 
12 | O=C1Nc2ccc(Cl)cc2C(C#CC2CC2)(C(F)(F)F)O1 (configuration not stated) | 23.5 µM (active) | 20.9 µM (active) |  | 20.9 µM (active) |  | 23.5 µM (active) |  |  | 
13 | O=C1NC(=O)C(=Cc2ccc3c(c2)OC(F)(F)O3)S1 | 20.9 µM (active) | 18.7 µM (active) |  | 13.2 µM (active) |  |  | 10.5 µM (active) | inactive | 3.32 µM (active)
14 | CC1(C)CCC[C@@]2(C)[C@@H]1CC[C@@]1(C)OC(=O)C[C@H]21 | inactive | inactive | 14.8 µM (active) |  |  |  |  |  | inactive
15 | COc1ccc(C2Sc3ccccc3N(CCN(C)C)C(=O)C2OC(C)=O)cc1 (configuration not stated) | inactive | inactive | inactive | inactive |  | 2.64 µM (active) |  |  | 
16 | Cc1nnc(C(C)C)n1C1C[C@H]2CC[C@@H](C1)N2CC[C@H](NC(=O)C1CCC(F)(F)CC1)c1ccccc1 (some centres not stated) | 14.8 µM (active) | 18.7 µM (active) |  |  |  |  |  | inactive | 
17 | CO[C@H]1C[C@@H]2CC[C@@H](C)[C@@](O)(O2)C(=O)C(=O)N2CCCC[C@@H]2C(=O)O[C@H]([C@H](C)C[C@@H]2CC[C@H](OP(C)(C)=O)[C@H](OC)C2)CC(=O)[C@H](C)C=C(C)[C@@H](O)[C@@H](OC)C(=O)[C@H](C)C[C@H](C)C=CC=CC=C1C | 18.7 µM (active) | 20.9 µM (active) |  |  |  |  |  |  | 18.7 µM (active)
18 | CN(C[C@@H]1COCCO1)S(=O)(=O)Nc1ccc2ccc3ncc(-c4cnn(C)c4)cc3c(=O)c2c1 | 1.66 µM (active) | 3.32 µM (active) | 0.743 µM (active) | 1.18 µM (active) |  | 16.6 µM (active) |  |  | 5.26 µM (active)
19 | COc1ccc(-n2c(C)c([N+](=O)[O-])c3ccc(O)cc32)cc1 | inactive | 26.4 µM (active) |  |  |  |  |  | inactive | 
20 | C[C@@H]1CCN(C(=O)CC#N)C[C@H]1N(C)c1ncnc2[nH]ccc12 | inactive | inactive | inactive |  |  |  | inactive | inactive | 
21 | O=c1c(O)c(-c2ccc(O)cc2)oc2cc(O)cc(O)c12 | 20.9 µM (active) | 9.35 µM (active) | 16.6 µM (active) | 14.8 µM (active) |  |  |  |  | 5.9 µM (active)
22 | CCC(=O)NC[C@H](Cc1ccc(OCCc2nc(-c3ccccc3)oc2C)cc1)NC(C)=CC(=O)c1ccc(C(F)(F)F)cc1 | inactive | inactive | 7.43 µM (active) | inactive |  | 26.4 µM (active) | 20.9 µM (active) | 23.5 µM (active) | 
